Inconclusive results are not listed. Calls of active or inactive are those of the source. Unless noted, calls come from the whole dose curve; as a rule, active = well fitted curve in the direction sought with a large enough effect in the repeat runs; inconclusive = weak or mixed curves; inactive = no such curve, though single readings can be large; an effect the other way counts as inactive or inconclusive.
How the values were obtained:
[1] = qHTS assay to identify small molecule agonists of the estrogen receptor alpha (ER-alpha) signaling pathway in the presence of an antagonist - cell viability counter screen (AID 1259386);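 note: cells exposed to compounds for 22 h at 37 °C before the viability read; nearly all actives have a fitted effect of over 30% in size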; note: potency is the fitted concentration of half-maximal effect; for activity change, negative = cytotoxicity: series mostly up to about 92 µM
Outline: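 The test measures whether compounds kill ER-alpha reporter cells (VM7Luc4E2) under antagonist co-treatment (ICI-182,780, 10.0nM). Fluorescence from CellTiter-Fluor is read after a 22hr exposure.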

[2] = target: Progesterone receptor (Homo sapiens) (UniProt P06401); test: qHTS assay to identify small molecule agonists of the progesterone receptor (PR) signaling pathway (AID 1346784; calls by dose curve; note: nearly all actives have a fitted effect of over 30% in size)
Sequence of Progesterone receptor (Homo sapiens) (P06401 whole entry, looked up): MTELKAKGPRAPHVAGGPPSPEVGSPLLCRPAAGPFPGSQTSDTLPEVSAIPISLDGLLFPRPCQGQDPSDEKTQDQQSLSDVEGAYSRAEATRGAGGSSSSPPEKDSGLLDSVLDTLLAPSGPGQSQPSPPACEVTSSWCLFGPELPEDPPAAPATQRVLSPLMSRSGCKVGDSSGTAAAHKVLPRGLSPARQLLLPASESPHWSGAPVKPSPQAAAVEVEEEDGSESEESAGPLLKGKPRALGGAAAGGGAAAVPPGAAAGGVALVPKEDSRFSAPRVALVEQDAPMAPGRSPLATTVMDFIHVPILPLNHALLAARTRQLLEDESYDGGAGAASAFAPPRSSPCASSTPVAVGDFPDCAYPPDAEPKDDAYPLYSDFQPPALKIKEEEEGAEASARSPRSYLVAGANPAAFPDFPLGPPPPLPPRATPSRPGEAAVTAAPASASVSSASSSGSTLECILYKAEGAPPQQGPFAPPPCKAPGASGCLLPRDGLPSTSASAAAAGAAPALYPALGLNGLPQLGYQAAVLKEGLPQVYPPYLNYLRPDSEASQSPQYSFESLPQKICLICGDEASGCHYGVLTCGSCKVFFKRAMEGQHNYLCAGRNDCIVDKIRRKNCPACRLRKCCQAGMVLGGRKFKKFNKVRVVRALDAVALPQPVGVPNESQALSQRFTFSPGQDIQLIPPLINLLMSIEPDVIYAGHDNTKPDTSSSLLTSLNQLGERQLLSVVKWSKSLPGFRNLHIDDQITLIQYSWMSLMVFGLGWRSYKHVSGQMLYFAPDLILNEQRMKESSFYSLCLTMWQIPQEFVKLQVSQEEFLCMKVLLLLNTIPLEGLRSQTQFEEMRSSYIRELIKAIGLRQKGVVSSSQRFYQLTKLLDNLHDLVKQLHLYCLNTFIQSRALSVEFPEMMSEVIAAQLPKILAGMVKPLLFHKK
Outline: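 Compounds were tested for PR agonism in HEK 293T cells bearing a beta-lactamase gene under UAS control. Treatment lasted 16 hr at 37C; signal came from fluorescence of a FRET substrate.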

[3] = target: Progesterone receptor (Homo sapiens) (UniProt P06401); test: qHTS assay to identify small molecule antagonists of the progesterone receptor (PR) signaling pathway (AID 1346795; active = well fitted inhibition curve with a large enough effect in the signal ratio in the repeat runs, not every such curve was filed as active; the % refers to the signal ratio; note: potency is the fitted concentration of half-maximal effect)
Outline: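 In HEK293T cells bearing the PR-UAS-bla reporter, compound effects on promegestone-driven (1 nM) beta-lactamase expression are assessed after 16 hr using a fluorescent FRET substrate incubated 2 hr at room temperature.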

[4] = qHTS assay to identify small molecule antagonists of the progesterone receptor (PR) signaling pathway - cell viability counter screen (AID 1346798); note: nearly all actives have a fitted effect of over 50% in size; note: potency is the fitted concentration of half-maximal effect; for activity change, negative = cytotoxicity: series mostly up to about 92 µM
Outline: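 Following a 4 hr attachment, PR-UAS-bla HEK293T cells in charcoal-stripped FBS medium were exposed to compounds with R5020 for 16 hr; CellTiter-Glo was added and luminescence read after 30 min at room temperature.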

[5] = qHTS assay to identify small molecule agonists of the progesterone receptor (PR) signaling pathway - cell viability counter screen (AID 1346799; calls by dose curve; note: nearly all actives have a fitted effect of over 45% in size; note: potency is the fitted concentration of half-maximal effect)
Outline: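 Here, 3,000 PR-UAS-bla HEK293T cells per well were treated with compounds for 16 hr after a 6 hr preincubation at 37C and 5% CO2; cell viability is the CellTiter-Glo luminescence signal.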

[6] = qHTS assay to identify small molecule antagonists of the TGF-beta/Smad signaling pathway - cell viability counter screen (AID 1346824); note: nearly all actives have a fitted effect of over 50% in size
Outline: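 SBE-bla HEK 293T cells, incubated overnight, then compound plus 0.25 ng/mL TGF-beta1 (stock added) for 5 hr at 37 C. Viability was read in the same wells by CellTiter-Glo luminescence after 30 min at room temperature.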

[7] = qHTS assay to identify small molecule agonists of the TGF-beta/Smad signaling pathway - cell viability counter screen (AID 1346829); note: nearly all actives have a fitted effect of over 45% in size; note: potency is the fitted concentration of half-maximal effect; for activity change, negative = cytotoxicity: top concentration of the series differs between compounds
Outline: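 HEK 293T SBE-bla line, 5 hr compound exposure at 37 C, multiplexed CellTiter-Glo viability read by luminescence.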

[8] = qHTS assay to identify small molecule agonists of the TGF-beta/Smad signaling pathway (AID 1346859; active = well fitted activation curve with a large enough effect in the signal ratio in the repeat runs, not every such curve was filed as active; the % refers to the signal ratio; note: series mostly up to about 77 µM)
Outline: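 Each well held 4,000 SBE-bla HEK 293T cells incubated overnight before compound addition; 5 hr later the cleavable FRET substrate went on for 2 hr at room temperature, and fluorescence was read at two emissions.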

[9] = target: Thyrotropin-releasing hormone receptor (Homo sapiens) (UniProt P34981); test: qHTS assay to identify small molecule antagonists of the thyrotropin-releasing hormone receptor (TRHR) signaling pathway (AID 1346877; active = well fitted inhibition curve with a large enough effect in the repeat runs, not every such curve was filed as active; note: series mostly up to about 51 µM)
Sequence of Thyrotropin-releasing hormone receptor (Homo sapiens) (P34981 whole entry, looked up): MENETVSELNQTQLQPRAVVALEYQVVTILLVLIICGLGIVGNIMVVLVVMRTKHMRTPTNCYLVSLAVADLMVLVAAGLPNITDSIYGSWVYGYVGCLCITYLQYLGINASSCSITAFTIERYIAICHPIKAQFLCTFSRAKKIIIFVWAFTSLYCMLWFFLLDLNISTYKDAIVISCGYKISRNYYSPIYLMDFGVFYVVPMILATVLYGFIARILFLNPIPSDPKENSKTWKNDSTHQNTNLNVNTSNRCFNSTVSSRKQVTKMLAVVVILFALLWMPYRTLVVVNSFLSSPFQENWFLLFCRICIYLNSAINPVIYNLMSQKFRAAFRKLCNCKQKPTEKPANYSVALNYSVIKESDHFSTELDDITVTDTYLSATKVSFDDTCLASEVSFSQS
Outline: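 Overnight-plated (18 h, 37 °C) HEK293 cells expressing TRHR were dye-loaded 2 h, treated with compound, then stimulated with TRH at 1 nM final. Fluorescence intensity was captured every second for 3 min.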

[10] = target: Thyrotropin-releasing hormone receptor (Homo sapiens) (UniProt P34981); test: qHTS assay to identify small molecule agonists of the thyrotropin-releasing hormone receptor (TRHR) signaling pathway (AID 1346891; calls by dose curve; note: series mostly up to about 58 µM)
Outline: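 Screening of agonists relied on calcium signalling in HEK293 cells expressing human TRHR: dye loading 2 h at 37 °C preceded compound addition and a 3-min fluorescence time course.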

[11] = Caspase-3/7 induction in HepG2 cells by small molecules, qHTS assay (AID 1346978); note: nearly all actives have a fitted effect of over 15% in size
Outline: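 Wild-type HepG2 cells, 2,000/well, settled 5 hr at 37 C and 5% CO2, then compound-treated for 17 hr; caspase-3/7 activity read by luminescent Caspase-Glo 3/7 after 30 min at room temperature.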

[12] = Caspase-3/7 induction in CHO-K1 cells by small molecules, qHTS cell viability counter screen (AID 1346979); note: nearly all actives have a fitted effect of over 35% in size; note: potency is the fitted concentration of half-maximal effect
Outline: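 CellTiter-Fluor viability check, qHTS format: wild-type CHO-K1, 16hr compound treatment, 1hr reagent incubation, fluorescence read.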

[13] = Caspase-3/7 induction in CHO-K1 cells by small molecules, qHTS assay (AID 1346980); note: nearly all actives have a fitted effect of over 15% in size
Outline: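 Wild-type CHO-K1 cells exposed to compounds for 17hr at 37 C, 5% CO2. Caspase-3/7 activity then measured by Caspase-Glo 3/7 luminescence after 30min at room temperature.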

[14] = Caspase-3/7 induction in HepG2 cells by small molecules, qHTS cell viability counter screen (AID 1346981); note: nearly all actives have a fitted effect of over 30% in size; note: potency is the fitted concentration of half-maximal effect; for activity change, negative = cytotoxicity: series mostly up to about 92 µM
Outline: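 Treatment of HepG2 cells with DMSO-delivered compounds ran 16 hr at 37 C following a 5-hr pre-incubation of 2,000 cells/well. CellTiter-Fluor fluorescence, read after 1 hr, served as the viability measure in a qHTS format.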

[15] = target: Nuclear receptor subfamily 1 group I member 2 (Rattus norvegicus) (UniProt Q9R1A7); test: Rat pregnane X receptor (rPXR) activation by small molecules, qHTS assay (AID 1346983); details: rPXR luciferase reporter cells, One-Glo luminescence, 24 h; max activation: hits give high values; note: nearly all actives have a fitted effect of over 20% in size
Sequence of Nuclear receptor subfamily 1 group I member 2 (Rattus norvegicus) (Q9R1A7 whole entry, looked up): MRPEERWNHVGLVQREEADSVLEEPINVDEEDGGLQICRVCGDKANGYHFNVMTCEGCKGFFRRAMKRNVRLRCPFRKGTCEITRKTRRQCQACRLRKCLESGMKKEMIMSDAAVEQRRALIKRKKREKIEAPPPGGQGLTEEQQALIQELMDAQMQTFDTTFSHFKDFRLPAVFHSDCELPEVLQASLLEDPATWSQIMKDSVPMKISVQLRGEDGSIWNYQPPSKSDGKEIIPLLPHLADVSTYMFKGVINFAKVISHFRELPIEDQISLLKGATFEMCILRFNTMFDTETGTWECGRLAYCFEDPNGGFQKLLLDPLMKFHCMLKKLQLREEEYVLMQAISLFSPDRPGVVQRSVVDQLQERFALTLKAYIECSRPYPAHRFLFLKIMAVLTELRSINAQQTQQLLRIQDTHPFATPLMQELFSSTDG
Outline: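 Cell-based rPXR activation assay: rPXR cells, 2,000 per well, rested 5hr at 37 C, then exposed to compounds in DMSO for 24 hr at 37 C. Luciferase activity read by One-Glo luminescence after 30 min at room temperature.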

[16] = Human pregnane X receptor (PXR) small molecule agonists, qHTS cell viability counter screen (AID 1346977); note: nearly all actives have a fitted effect of over 50% in size; note: potency is the fitted concentration of half-maximal effect
Outline: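 Tox21 qHTS format; PXR-Luc HepG2, 2,000/well, charcoal-stripped FBS 5%. Cpd exposure 24hr. Read: CellTiter-Fluor fluorescence, multiplexed with luciferase.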

[17] = target: Nuclear receptor subfamily 1 group I member 2 (Homo sapiens) (UniProt O75469); test: Human pregnane X receptor (PXR) small molecule agonists, qHTS assay (AID 1346982); note: nearly all actives have a fitted effect of over 35% in size; note: potency is the fitted concentration of half-maximal effect
Sequence of Nuclear receptor subfamily 1 group I member 2 (Homo sapiens) (O75469 whole entry, looked up): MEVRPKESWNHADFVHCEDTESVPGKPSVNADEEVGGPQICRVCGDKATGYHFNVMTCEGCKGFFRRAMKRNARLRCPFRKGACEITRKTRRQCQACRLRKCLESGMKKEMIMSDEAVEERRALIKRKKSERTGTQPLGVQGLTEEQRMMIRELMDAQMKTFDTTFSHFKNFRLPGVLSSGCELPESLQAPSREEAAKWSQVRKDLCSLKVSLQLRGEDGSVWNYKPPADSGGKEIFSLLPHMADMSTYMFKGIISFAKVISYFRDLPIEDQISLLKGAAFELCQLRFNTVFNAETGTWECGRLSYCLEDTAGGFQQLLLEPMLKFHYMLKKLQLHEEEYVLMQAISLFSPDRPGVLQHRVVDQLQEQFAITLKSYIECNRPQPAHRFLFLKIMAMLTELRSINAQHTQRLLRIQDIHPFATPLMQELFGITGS
Outline: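 Stable HepG2 line reporting PXR-mediated CYP3A4 expression via luciferase. Treatment: 24 hr with compounds in DMSO at 37 C. Detection: ONE-Glo luminescence.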

[18] = target: Nuclear receptor subfamily 1 group I member 2 (Homo sapiens) (UniProt O75469); test: Human pregnane X receptor (PXR) activation by small molecules, qHTS assay (AID 1346985); note: nearly all actives have a fitted effect of over 40% in size
Outline: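 DPX-2 cells (HepG2 co-transfected with a PXR response element and a CYP3A4-promoter luciferase construct) were seeded at 2,000 per well, rested 5 hr at 37C, then exposed to DMSO-dissolved compounds for 24 hr. Activation was read as luciferase luminescence.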

[19] = target: Cytochrome P450 2D6 (Homo sapiens) (UniProt P10635); test: Cytochrome P450 Family 2 Subfamily D Member 6 (CYP2D6) small molecule antagonists: luciferase reporter qHTS assay (AID 1671196); note: nearly all actives have a fitted effect of over 50% in size; note: potency is the fitted concentration of half-maximal effect; for activity change, negative = inhibition: series mostly up to about 120 µM
Sequence of Cytochrome P450 2D6 (Homo sapiens) (P10635 whole entry, looked up): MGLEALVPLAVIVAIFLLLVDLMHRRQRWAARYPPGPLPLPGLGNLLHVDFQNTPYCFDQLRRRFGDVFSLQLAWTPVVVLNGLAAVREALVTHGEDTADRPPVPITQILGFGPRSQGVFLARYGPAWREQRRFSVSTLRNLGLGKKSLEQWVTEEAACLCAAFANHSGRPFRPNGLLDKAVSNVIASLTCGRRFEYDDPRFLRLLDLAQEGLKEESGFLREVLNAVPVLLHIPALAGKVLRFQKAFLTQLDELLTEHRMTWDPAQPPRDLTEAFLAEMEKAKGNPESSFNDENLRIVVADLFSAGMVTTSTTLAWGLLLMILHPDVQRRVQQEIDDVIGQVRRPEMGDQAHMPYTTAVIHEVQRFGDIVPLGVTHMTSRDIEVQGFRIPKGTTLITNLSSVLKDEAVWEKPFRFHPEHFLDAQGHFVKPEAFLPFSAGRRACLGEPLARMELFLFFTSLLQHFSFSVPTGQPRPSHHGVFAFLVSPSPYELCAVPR
Outline: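 Chemicals tested for interference with CYP2D6 activity; proluciferin substrate, NADPH regeneration, 1 h at room temperature, luminescent detection.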
% is set by controls: 0 for no effect and ±100 for the full control effect.

C[C@H]1[C@H]2CC[C@H]3[C@@H]4CC=C5C[C@@H](N(C)C)CC[C@]5(C)[C@H]4CC[C@]23CN1C
inactive: Potency [1] | Potency [2] | Potency [3] | Potency [4] | Potency [5] | Potency [6] | Potency [7] | Potency [8] | Potency [9] | Potency [10] | Potency [11] | Potency [12] | Potency [13] | Potency [14] | max activation [15] -5.76%

CC(=O)SC[C@@H](Cc1ccccc1)C(=O)NCC(=O)OCc1ccccc1
inactive: Potency [1] | Potency [2] | Potency [3] | Potency [4] | Potency [5] | Potency [6] | Potency [7] | Potency [8] | Potency [16] | Potency [11] | Potency [12] | Potency [13] | Potency [14] | Potency [17] | max activation [15] -6.71% | Potency [18]

C1CCCC1
active: Potency [19] 34.8 µM
inactive: Potency [1] | Potency [2] | Potency [3] | Potency [4] | Potency [5] | Potency [6] | Potency [7] | Potency [8] | Potency [9] | Potency [10] | Potency [16] | Potency [11] | Potency [12] | Potency [13] | Potency [14] | Potency [17]

Cc1onc(-c2ccccc2Cl)c1C(=O)N[C@@H]1C(=O)N2[C@@H]1SC(C)(C)[C@@H]2C(=O)O
inactive: Potency [1] | Potency [2] | Potency [3] | Potency [4] | Potency [5] | Potency [6] | Potency [7] | Potency [8] | Potency [11] | Potency [12] | Potency [13] | Potency [14]

O=C(O)c1ccc(Cl)c(Cl)c1
inactive: Potency [1] | Potency [2] | Potency [3] | Potency [4] | Potency [5] | Potency [6] | Potency [8] | Potency [16] | Potency [11] | Potency [13] | Potency [14] | Potency [17]

NNC(=O)c1cccc(C(=O)NN)c1
inactive: Potency [1] | Potency [2] | Potency [3] | Potency [4] | Potency [5] | Potency [6] | Potency [7] | Potency [8] | Potency [9] | Potency [10] | Potency [16] | Potency [11] | Potency [12] | Potency [13] | Potency [14] | Potency [17]

CC(NN)c1ccccc1 (stereo unspecified)
inactive: activity change, negative = cytotoxicity [1] -1.38% [at 19 µM] | activation [2] -0.517% [at 19 µM] | activity change, negative = inhibition [3] -2.01% [at 18.9 µM] | activity change, negative = cytotoxicity [4] 0.118% [at 18.9 µM] | activity change, negative = cytotoxicity [5] -7.08% [at 19 µM] | viability change, negative = cytotoxic [6] 2.36% [at 15.8 µM] | activity change, negative = cytotoxicity [7] -16.9% [at 15.8 µM] | activation [8] 1.03% [at 15.8 µM] | activity change, negative = cytotoxicity [16] 0.166% [at 19 µM] | caspase activation [11] -0.345% [at 19 µM] | activity change, negative = cytotoxicity [12] 6.27% [at 19 µM] | caspase-3/7 activation [13] 2.13% [at 19 µM] | activity change, negative = cytotoxicity [14] 2.61% [at 19 µM] | activation [17] 7.91% [at 19 µM]

O=C1c2c(O)ccc(Nc3ccc(CCO)cc3)c2C(=O)c2c([N+](=O)[O-])ccc(O)c21
inactive: Potency [2] | Potency [3] | Potency [4] | Potency [5] | Potency [6] | Potency [7] | Potency [8] | Potency [9] | Potency [13]
active: Potency [1] 30.6 µM | Potency [16] 43.3 µM | Potency [12] 54.5 µM | Potency [14] 54.5 µM

Nc1c(Cl)cc(Cl)cc1Cl
inactive: Potency [1] | Potency [2] | Potency [3] | Potency [4] | Potency [5] | Potency [6] | Potency [7] | Potency [8] | Potency [9] | Potency [10] | Potency [16] | Potency [12] | Potency [13] | Potency [14] | Potency [17]

CO[Si](CCCNc1ccccc1)(OC)OC
inactive: Potency [1] | Potency [2] | Potency [3] | Potency [4] | Potency [5] | Potency [6] | Potency [8] | Potency [9] | Potency [10] | Potency [16] | Potency [11] | Potency [12] | Potency [13] | Potency [14] | Potency [17]

CCCCCCCCCCCCCCCS(=O)(=O)Oc1ccccc1
inactive: Potency [1] | Potency [2] | Potency [3] | Potency [4] | Potency [5] | Potency [6] | Potency [7] | Potency [8] | Potency [9] | Potency [16] | Potency [12] | Potency [13] | Potency [14] | Potency [17] | Potency [19]

CCCCCOc1ccccc1/C(=C\SC)n1ccnc1
inactive: Potency [1] | Potency [2] | Potency [6] | Potency [7] | Potency [8] | Potency [9] | Potency [10] | Potency [11] | Potency [14]
active: Potency [3] 3.76 µM | Potency [4] 5.31 µM | Potency [5] 7.5 µM | Potency [16] 23.7 µM | Potency [12] 16.8 µM | Potency [17] 2.98 µM | Potency [19] 4.36 µM

Nc1ccc2cc(S(=O)(=O)O)cc(O)c2c1N=Nc1ccccc1C(F)(F)F
active: Potency [1] 48.6 µM | Potency [16] 61.1 µM | Potency [12] 54.5 µM | Potency [14] 54.5 µM
inactive: Potency [2] | Potency [3] | Potency [4] | Potency [5] | Potency [7] | Potency [8] | Potency [9] | Potency [10] | Potency [11] | Potency [13] | Potency [17] | Potency [19]

CC(C)(C)C(=O)OCOC(=O)[C@@H]1N2C(=O)[C@@H](NC(=O)[C@H](N)c3ccccc3)[C@H]2SC1(C)C
inactive: Potency [1] | Potency [2] | Potency [3] | Potency [4] | Potency [5] | Potency [6] | Potency [7] | Potency [8] | Potency [9] | Potency [10] | Potency [16] | Potency [11] | Potency [12] | Potency [13] | Potency [14] | max activation [15] -1.52% | Potency [18] | Potency [19]

O=C1C=CC(=O)N1c1ccc(Cc2ccc(N3C(=O)C=CC3=O)cc2)cc1
inactive: Potency [1] | Potency [2] | Potency [3] | Potency [4] | Potency [5] | Potency [6] | Potency [8] | Potency [10] | Potency [11] | Potency [13] | Potency [19]
active: Potency [7] 61.6 µM | Potency [16] 61.1 µM | Potency [12] 6.11 µM | Potency [14] 68.6 µM | Potency [17] 4.86 µM

Reference: PubChem BioAssay (Tox21)
